Screens from PubChem.
HT1080 IDH1KD tx: toxicity to HT-1080 IDH1 knockdown cells (counter line); HT-1080 IDH1 knockdown viability, ATP luminescence, 48 h; Potency, µM (doses to about 46.1 µM), for inactives: top-dose activity, negative = toxicity, usual class: cytotoxic; hit rate 2% among 360,000; AID 686971;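 note: 0% = DMSO wells and -100% = cell-free medium wells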
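Using the IDH1-knockdown HT-1080 line run in the same batch and compound series as the NT line, viability after 48 h at 37 °C was determined by CellTiter-Glo luminescence and expressed as % activity.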
MCF10A rerep: inducers of DNA re-replication in MCF 10A breast cells. MCF 10A DNA re-replication, Hoechst nuclear intensity, 48 h. Potency, µM (series often up to 46.1 µM), inactives show at the highest dose activity, positive = re-replication, most hits filed as activators. hit rate 2.9% among 350,000. AID 624296; note: % of control where 0% means no effect; nearly all actives have a fitted effect of over 50% in size
KB-V1 MDR tox: KB-V1 MDR subline cytotoxicity | hit rate 3.4% among 400,000 | Potency, µM (highest dose often 46.1 µM), usual class: cytotoxic | KB-V1 MDR cells viability, CellTiter-Glo, 72 h; note: % is set by controls: 0 for no effect and ±100 for the full control effect; nearly all actives have a fitted effect of over 60% in size
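KB-V1 cells (P-gp-expressing MDR subline of KB-3-1) in phenol-red-free DMEM with 10% FBS were exposed to library compounds over a concentration series for 72 h at 37 degrees C. Viability read by CellTiter-Glo luminescence; concentration-effect curves fitted after normalization.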
SW480 rerep: induces DNA re-replication in SW480 colon adenocarcinoma cells | Potency, µM (titrated, usually from 46.1 µM), for the others: at the top dose re-replication activation, hits mostly activators | hit rate 1.8% among 340,000 | AID 624297 | SW480 DNA re-replication, Hoechst DNA content imaging, 48 h; note: % of control where 0% means no effect; nearly all actives have a fitted effect of over 55% in size
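250 cells/well; 23 nL cpd via pin tool; 48 hr, 37 C, 5% CO2; Hoechst 40 min; imager read of total nuclear intensity, ex 405/em 500-530 nm.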
KB-3-1 tox: KB-3-1 parental cell cytotoxicity. KB-3-1 viability, CellTiter-Glo ATP luminescence, 72 h. Potency, µM (series often up to 46.1 µM), usual class: cytotoxic. hit rate 1.4% among 400,000; note: % is set by controls: 0 for no effect and ±100 for the full control effect; nearly all actives have a fitted effect of over 60% in size
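Viability of parental KB-3-1 cells, measured by CellTiter-Glo luminescence, followed a 72 h incubation at 37 °C with pinned compounds in phenol-red-free DMEM containing 10% FBS.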
HT1080NT lethal: kills 2HG-producing HT-1080-NT fibrosarcoma cells; hit rate 1.6% among 360,000; HT-1080-NT fibrosarcoma viability, CellTiter-Glo ATP luminescence, 48 h; AID 686970; Potency, µM (highest dose often 46.1 µM), inactives show top-dose activity, negative = less viability, actives largely listed as cytotoxic;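 note: NT is the 2HG producing partner of a matched IDH1 knockdown line; 0% = DMSO-treated cells and -100% = media-only wells without cells; nearly all actives have a fitted effect of over 55% in size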
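Viability by CellTiter-Glo luminescence after 48 h compound exposure at 37C of HT-1080-NT cells (750/well, RPMI, 5% FBS). % activity scaled between DMSO wells and medium-only wells, then curve-fitted and categorized by curve class.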
An asterisk follows results filed as active; i = inactive; u = inconclusive; x = no result given; ! = a repeat was not active. The list is not random: actives were taken first. Their share in the collection is about 7.9%. Calls come from the whole dose curve; as a rule, active = well fitted curve in the direction sought with a large enough effect; inconclusive = small, poorly fitted or top-dose-only effect, or another doubt; inactive = no such curve, though single readings can be large; an effect the other way counts as inactive or inconclusive. Potency is the fitted concentration of half-maximal effect.

SMILES	HT1080 IDH1KD tx	MCF10A rerep	KB-V1 MDR tox	SW480 rerep	KB-3-1 tox	HT1080NT lethal
O=C(CSc1nc2scc(-c3cccs3)c2c(=O)n1CCc1ccccc1)N1CCCC1	22%	5%	i	2%	i	2%
O=C(NCCO)c1ccc2nc(Cc3cccc(Cl)c3)oc2c1	-6%	17%	i	-22%	i	-14%
Cc1ccccc1NS(=O)(=O)c1ccc(C(=O)N2CCCC2)cc1	6%	3%	21µM*	-5%	i	3%
CN1CCN(CC(=O)Nc2ccccc2Oc2ccccc2)CC1	4%	-3%	i	-2%	i	-6%
CC1(C)N=C(N)N=C(N)N1c1cccc(C(=O)O)c1	-2%	-2%	i	-5%	i	13%
Cc1ccc(NC(=O)Cc2nn(C)c(=O)c3ccccc23)cc1F	u	9%	2.1µM*	7%	7.3µM*	u
CCc1ccc(CC2S/C(=C(\C#N)C(C)=O)NC2=O)cc1 (stereo not given)	u	u	7.3µM*	20%	u	-29%
COc1ccc(-c2nc3ccc(C)cn3c2Cc2cccc(Cl)c2)cc1OC	18µM*	x	u	x	i	u
CC(=O)N1N=C2c3ccccc3CCC2C1c1cccs1 (stereo not given)	2%	-2%	i	-12%	i	-2%
CCc1nnc(SCc2ccc(C(=O)OC)o2)n1N	-1%	-2%	i	0%	i	-3%
COc1ccc2c(c1)c(N1CCCC1=O)c(C(=O)Nc1ccc(Cl)cc1C)n2C	x	x	i	x	i	x
COc1ccccc1Nc1nc(-c2c(C)nc3ncccn23)cs1	21µM*	9%	7.3µM*	u	u	23µM*
COc1ccc(-c2cc(-c3ccccc3)c(C#N)c(SCC(=O)Nc3ncc(C)s3)n2)cc1	0%	23µM*	u	u	i	-10%
O=C(N/N=C/c1cccs1)C1COc2ccccc2O1 (stereo not given)	u	-5%	u	-4%	i	u
CC(=O)N1CCCc2cc(S(=O)(=O)NCc3cccc(C)c3)ccc21	x	x	i	x	i	x
CC(=O)NS(=O)(=O)c1cccnc1Nc1cccc(Cl)c1C	-1%	-2%	i	0.52µM*	i	21%
O=C1C=C(c2ccc3ncccc3c2)C[C@@H](c2ccc3c(c2)OCO3)C1	8.2µM*	u	u	21µM*	u	10µM*
CS(=O)(=O)N(CC(N)=O)c1ccc2c(c1)OCO2	3%	-2%	i	3%	i	7%
Cc1nc(C)c(C(=O)NNS(=O)(=O)c2ccc([N+](=O)[O-])cc2)s1	15%	-5%	i	-3%	i	11%
Cc1cccc(C(=O)Oc2ccccc2/C=N/Nc2ccc([N+](=O)[O-])cc2)c1	-10%	u	i	13µM*	u	-14%
CCOC(=O)[C@]12CCCC=C1N(Cc1ccc3c(c1)OCO3)C(=O)[C@H](CC(=O)N1CCC(c3ccccc3)CC1)C2	u	x	23µM*	x	u	u
O=C(O)CCC(=O)Nc1sc2c(c1C(=O)Nc1ccccc1)CCCCC2	u	u	i	-3%	u	21µM*
CC(C)Oc1ccccc1C1CC(=O)Nc2cc3c(cc21)OCO3 (stereo not given)	1.8µM*	0.52µM*	1.3µM*	u	2.6µM*	3.7µM*
CN(CCO)c1cc(Sc2nc3ccccc3s2)c2nonc2c1[N+](=O)[O-]	5µM*	u	i	13%	u	6.3µM*
COC(=O)N/N=C(C)/C=C/c1ccccc1	-1%	-3%	u	-2%	i	-3%
SMILES	HT1080 IDH1KD tx	MCF10A rerep	KB-V1 MDR tox	SW480 rerep	KB-3-1 tox	HT1080NT lethal
CCN1CCc2c(sc(NC(=O)Nc3ccc(Cl)c(Cl)c3)c2C(N)=O)C1	-4%	9.2µM*	i	15µM*	i	-6%
C/C(=N\NC(=O)c1ccccc1O)C1CC1	-15%	2%	i	16µM*	i	-29%
Cc1ccc(OCCCNCCO)c(Br)c1	21µM*	u	i	u	i	u
CC(C)C[C@H]1CNC(=S)N1C[C@H]1CCCN1C[C@H](Cc1ccccc1)N1C[C@H](Cc2ccc(O)cc2)N(CC2CCCCCC2)C1=S	15µM*	x	u	x	u	21µM*
COc1cc(OC)c(C2=Nc3ccc(Br)cc3C(c3ccccc3)N2CC(=O)NN)cc1OC (stereo not given)	4%	2.9µM*	i	-9%	i	6%
CCOc1cc(C#N)c(NC(=O)c2cccnc2)cc1OCC	5.2µM*	3.7µM*	u	5.2µM*	0.65µM*	u
COc1ccc(NC(=O)Cn2nc(C(=O)O)c3ccccc3c2=O)cc1OC	14%	11%	i	6%	i	u
CC(C)Cc1nnc(NC(=O)Cc2ccccc2[N+](=O)[O-])s1	-15%	-1%	u	-3%	i	1%
O=C(OC1CCOC1=O)c1cc(-c2ccc(Cl)cc2)nc2ccccc12 (stereo not given)	2%	-1%	i	0%	i	0%
COC(=O)c1ccccc1NC(=O)c1nc(-c2ccc(C)cc2)n2c1CCCCC2	x	x	15µM*	x	u	x
COc1ccc(S(=O)(=O)N2CCC(c3nc4ccccc4s3)CC2)cc1OC	x	x	i	x	i	x
Cc1ccc(C)c(OCCC(=O)Nc2ccc(S(=O)(=O)N3CCCC3)cc2)c1	u	2%	i	11%	i	u
CCN(Cc1ccccc1)C(=O)c1ccc(CNS(=O)(=O)c2ccc(C)cc2)cc1	-8%	21µM*	18µM*	82%	i	-1%
CCN(CC)CCNC(=O)c1ccc(NC(=O)c2ccc(C(=O)c3ccccc3)cc2)cc1	21µM*	-20%	i	13%	i	21µM*
O=C(NCCCO)c1cc2c([nH]c3ccccc32)c(-c2ccccc2)n1	-24%	11%	u	-9%	u	-10%
Cc1cc(CC(C)C)n(-c2nc3ccccc3c(=O)n2OCC(=O)N(C)C)n1	-1%	3%	i	-3%	i	-8%
COC(=O)c1scc(C)c1NC(=O)/C=C/C(=O)O	5%	-3%	i	-19%	i	5%
CCOC(=O)N1CCN(C(=S)Nc2cccc(C)c2)CC1	8%	6%	18µM*	-14%	i	6%
O=C(NC12CC3CC(CC(C3)C1)C2)c1ccc(-c2ccc(Cl)cc2)o1	u	12%	u	u	u	-16%
